# Columns and labels:
# Assay in all cases: PBM binding z-score (relative to random genomic background probes); higher = stronger binding; sequences stand for … in GC…GCGATTGACAGCGTAGAATGAAGG
# [1] = test system: PPARg:RXRa DBDmut IVT, anti-RXR (DBD mutation: RXRa K156A/R161A, NR concentration 270 nM, RXRa partner concentration 90 nM)
# Outline: (§1)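 The probes on custom Agilent 4×180K protein-binding microarrays were double-stranded, with 34-nt variable regions bearing direct-repeat seeds, single-nucleotide variants, half-site ablations and random human genomic background sequences. Incubation lasted 1 h with ligand-free nuclear receptor dimers in PBS pH 7.4, 2% milk, 0.02% Triton X-100, 1 mM DTT, 0.2 mg/mL BSA and 0.4 mg/ml salmon testes DNA. Antibodies against each partner (one per run) detected bound dimers, and fluorescence scans were regression-normalized. Binding z-scores take the random background probes as reference.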
# [2] = test system: PPARg:RXRa IVT, anti-PPARg (NR concentration 270 nM, RXRa partner concentration 90 nM)
# Outline: as §1
# [3] = test system: PPARg DBDmut:RXRa IVT, anti-PPARg (DBD mutation: PPARg1 K132A/R137A, NR concentration 270 nM, RXRa partner concentration 90 nM)
# Outline: as §1
# [4] = test system: PPARg DBDmut IVT, anti-PPARg (DBD mutation: PPARg1 K132A/R137A, NR concentration 270 nM)
# Outline: as §1
# [5] = test system: PPARg homodimer (NR concentration 180 nM)
# Outline: as §1
# [6] = test system: PXR:RXRa (NR concentration 270 nM, RXRa partner concentration 90 nM)
# Outline: as §1
# [7] = test system: PXR homodimer (NR concentration 270 nM)
# Outline: as §1
# [8] = test system: RARa:RXR (NR concentration 270 nM, RXRa partner concentration 90 nM)
# Outline: as §1
# [9] = test system: RARa homodimer (NR concentration 270 nM)
# Outline: as §1
# [10] = test system: RARb:RXRa (NR concentration 270 nM, RXRa partner concentration 90 nM)
# Outline: as §1
Sequence,PBM binding z-score [1],PBM binding z-score [2],PBM binding z-score [3],PBM binding z-score [4],PBM binding z-score [5],PBM binding z-score [6],PBM binding z-score [7],PBM binding z-score [8],PBM binding z-score [9],PBM binding z-score [10]
TTGCCTAGGTCATGGGCCAGTATACCACGCGAAC,1.44,3.33,0.457,0.0191,0.932,1.95,-0.21,2.8,-0.254,4.07
CCTACTGGGCCATTTAGAGGTCATTGATCATATG,3.95,4.32,0.156,0.0335,2.07,4.7,2.25,4.46,0.647,2.89
ACTAGCAGGCCAAGTTTGGGTCATTCAAACAAAG,0.974,1.1,-0.68,-0.939,0.745,1.08,-0.0146,1.73,-0.276,1.69
CCTGCTAGGTCATGGTCAGCTTATCTACAGTATG,4.34,3.48,0.0412,-0.178,1.32,1.35,-0.301,2.36,0.172,3.81
TCTATTAGTTTAAGGGCAACCGACGAGTCCGTTT,2.37,0.624,0.439,1.5,1.46,1.39,1.67,1.39,1.3,2.22
AGACCGAGGGCACGCTGAGTTGATAGCAGAGTAG,1.14,1.33,-0.432,-1.3,0.2,1.52,-0.245,0.998,-0.487,2.61
GCGACTGGGGCATCAGCAGGTTTCCATAACTTAA,3.74,2.62,-1.63,-0.793,0.145,-0.54,-0.0807,-0.096,-0.582,0.524
CCTACTGGGTCAAGGTCATTGATCAGTCAAAGCA,6.45,7.7,0.76,0.202,2.56,5.07,2.3,4.8,0.915,4.73
TCATACAGGTAATACAGGTGAAAGTCGGCATCTA,3.1,2.32,1.11,1.28,1.24,0.855,0.48,1.23,1.28,0.835
GCAGATAGGTAATACAAGGTGAAAGTCCGATTGT,0.315,0.869,0.607,0.154,0.298,0.645,0.172,0.91,0.423,0.412
CCTACTGGGCCAAAGGTCATTGAGTCCAATGCTC,5.06,6.83,0.176,-0.111,2.47,6.16,12.7,5.99,1.14,4.71
ATATCTAGGTTATCGGGTCATTCAGTTTGCGCAT,7.52,7.5,1.81,3.17,3.91,3.94,8.08,3.87,2.26,2.89
CTCGAAAGGTCGTTTGAGGTGAGTATACGGATAA,0.353,1.91,1.09,0.474,1.54,5.25,0.584,4.16,-0.088,3.89
GTACCAAGGTGAAAAGGTCGTTGATGAGTAGGCG,1.77,2.85,0.246,-0.0504,2.35,2.73,0.862,3.71,0.82,3.35
GATACAGGGGCAGCTAGAGGCCAGAGTATGGAAA,0.509,0.442,-0.18,-0.917,-0.0981,-0.0351,-0.216,-0.106,-0.394,1.57
ATCTCTAGGTAAAAGTTCCGTGAATCCCGAGGAT,2.32,1.72,0.769,1.67,0.967,-0.0655,0.269,0.0824,0.505,0.237
TCTGCTAGGTCAACGATGGTCAGCAAATCTGCTA,3.85,4.18,0.827,0.166,0.381,1.47,-0.599,2.12,-0.686,4.26
GCTATTAGTTGAAAGGGCAACCGGATGATTCTCG,0.432,0.892,0.0968,-0.308,1.33,0.775,0.0713,1.37,1.05,2.1
TCTGCTAGGACAGTTGGTCAGCTAACGAGCTGCC,0.464,0.0709,-0.543,-0.756,-1.29,-0.745,-1.05,-0.557,-1.03,0.346
GATACAGGGTCAGCTAGTGGCCAGAGTATGGAAA,1.03,2.29,-0.052,-0.0645,1.79,1.89,0.153,3.05,-0.0625,3.69
CAAACTATGTCAAGGTCAAAGTCGGTTTGTGCCA,5.27,4.71,0.328,0.339,2.4,5,3.33,4.46,1.69,4.25
CCTTACGGGTCATTCCAGGTTATAGCATCGGAGT,2.86,3.39,0.145,-0.0638,1.34,5.52,0.529,3.91,0.74,3.51
CGAACTAGGTAATCCAGGACAGTGAATACATTGA,5.67,4.69,0.81,0.796,0.0161,-0.34,-0.311,-0.156,0.04,0.0507
ACTAGCAGGCCAAGGGTCGCTCAAGATTAGTCCG,0.554,1.95,-0.249,-1.1,0.333,0.247,-0.683,0.951,-0.617,1.35

Sequence,PBM binding z-score [1],PBM binding z-score [2],PBM binding z-score [3],PBM binding z-score [4],PBM binding z-score [5],PBM binding z-score [6],PBM binding z-score [7],PBM binding z-score [8],PBM binding z-score [9],PBM binding z-score [10]
GCTTGTAGATCAAGGTTATGAAAGACTAAGCTAA,1.21,0.962,0.000562,0.0061,0.45,0.681,-0.0933,0.915,-0.0399,0.632
AGAATGAGGGTAAGATCAGGGAAACAGAATACAT,2.28,1.71,1.14,0.818,0.587,0.216,0.539,0.611,1.07,0.741
TAGCCTAGGTCATTGGGCCAGTATGGTACGCATC,2.56,3.68,0.116,0.266,1.26,1.38,-0.75,2.07,-0.00791,3.44
ATATGTAGGTTATCGGGTCATTTAGTTTGCGCAT,7.62,7.25,1.55,1.71,3.3,3.33,4.87,3.6,1.47,2.56
CCTTACAGGTCACTCCAGGTTATAGCATCGGAGT,4.37,4.23,0.516,0.777,2.41,4.74,0.873,3.71,1.13,4.61
CCTACTGGGGCAAAGGTTACCATACTCAGTACGA,5.92,7.16,3.64,1.43,4.58,2.6,-0.144,4.19,-0.0268,2.6
TCTAGTTGGTCACGTAGGTCACACACGACGGGTA,2.33,3.55,1.17,0.772,2.46,2.27,0.538,2.84,0.979,3.26
CAGCCTAGGTCATGGCCAGTATAGGAGGAACGTT,2.64,2.68,-0.045,-0.826,1.72,1.53,-0.702,2.45,0.132,3.99
AGAATGAGGTTATTAAGATCAGGCAATTGCGGTC,2.95,2.56,0.272,0.448,0.366,1.2,0.322,1.47,0.167,1.33
TCTCGGAGGACACGAAAGGTCAGAGGTCGACATC,1.89,2.44,-0.583,-0.569,2.83,5.34,0.827,6.51,1.05,4.57
TAGCCTAGCTCAGATCGGGCCAGTATACGCTATA,-0.922,-0.645,-0.837,-1.92,-1.79,-1.09,-1.09,-1.21,-1.25,-1.89
TCTAGCAGGCCAGAGGGTCACTTAAGAGGTACGG,0.598,0.688,-0.762,-0.435,0.442,1.35,-0.462,2.27,-0.441,2.19
CAAACTAGGTCAACGTCAAAGTCGGTTTGTGCCA,8.75,8.75,5.16,4.41,2.59,1.58,0.241,2.38,0.739,4.11
CCTTACGGGTCACTGACATGTTATAGCATTTGGA,3.55,4.1,1.46,0.945,1.83,3.22,0.262,4.06,1.38,4.06
TCATATAGGTAAATCCTAGGTGAAAGTCCGATCT,3.48,2.8,0.825,0.675,-0.358,0.68,0.175,1.11,0.51,0.592
TCTTGTAGATCATTAGAGGTTAAGAAAGTGCGCT,1.84,1.01,0.756,0.793,0.628,3.16,0.436,1.89,0.575,1.01
GTGCCAAGGTGAATAGGTCGTTGATGAGTAGGCG,2.01,2.66,0.113,-0.755,1.02,0.425,0.19,1.38,0.262,2.09
ATCTCTAGGTAACCAAGTTCAGTGACTGCCGAAC,4.09,2.78,0.981,0.674,1.09,2.14,2.22,0.968,1.12,1.14
TCTGCCAGGTCAGTTGGTCAGCTAACGAGCTGCC,1.26,1.9,-0.28,0.0313,0.213,0.349,-0.79,0.976,-1.08,3.29
TCTAGTTGGACACGGAGGTCACACACGACGGGTA,1.98,2.33,0.713,0.0839,2.38,4.16,1.05,4.39,1.25,3.45
CGTCCAAGGTCAGAGAGGTCAGTGAATGCCGAGT,3.16,3.45,0.28,-0.412,5.38,6.23,12.3,5.74,3.8,5.21
CCGAGTAGGTTATGGAGCATTCAGGCAACGGTGA,3.11,2.34,-1.14,-0.703,0.952,-0.208,0.0693,0.144,0.512,0.499
TCATATAGGTAATACAGGTGAAAGACGGCATCTA,4.17,3.37,1.39,1.69,1.42,0.845,0.764,1.34,1.85,0.786
TTACCAAGGAGAAGGTCGTTGATCCCTCTGTAGA,-0.339,-0.0762,-0.116,0.61,0.455,1.03,-0.292,1.34,-0.134,0.537

# From the supplement of paper PMC6555819
